Molecules are shown by their SMILES. Potency and affinity values are given separately. Results filed as inconclusive are left out. A call without a number means that no potency is given here. Active and inactive are the calls of the source.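 Rule for the calls: active = signal loss with fitted half-maximal concentration at or below twice the top valid tested dose in every test run; inconclusive = runs disagree, flat 30 to 70% signal loss, or poor fit; inactive = all runs flat, opposite direction, or potency beyond limit.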

The nature of this test: HEK293T cytotoxicity, dose response, cytotoxicity control for miR-122 modulator project, cell-based, inhibitor set, cherry-pick, set 2 (AID 720697). The conditions noted are these: HEK293T viability, CellTiter-Glo luminescence, 48 h; series mostly up to 26 µM. (In general: In ATP-based viability assays light output follows the ATP content of the culture.)
With `CCCNC(=O)N1C[C@@H]2[C@H](c3ccccc31)[C@@H](CO)N2C(=O)C1CCOCC1`, the outcome was inactive.

As for `Cc1cc(C(=O)Nc2ccc3c(c2)C(=O)N(C)[C@H]2CC[C@H](CC(=O)N[C@H](C)c4ccccc4)O[C@H]2CO3)no1`, the result was inactive.

As for `COc1cccc(CNC(=O)C[C@@H]2CC[C@@H]3[C@@H](COc4ccc(NC(C)=O)cc4C(=O)N3C)O2)c1`, the result was inactive.

Regarding `O=C(Nc1ccc(CN2CCOCC2)cc1)c1ccc(-c2ccc(Cl)cc2Cl)o1`, the molecule was called inactive.

Regarding `CC(C)NC(=O)Nc1ccc2c(c1)C(=O)N(C)[C@@H]1CC[C@H](CC(=O)NCC(F)(F)F)O[C@H]1CO2`, the call was inactive.

Regarding `COc1cc(C(=O)Nc2ccc(S(=O)(=O)N3CCCCC3C)cc2)cc(OC)c1OC` (centres undefined), the outcome was inactive.

Consider `CNC(=O)C[C@@H]1CC[C@H]2[C@@H](COc3ccc(NC(=O)c4cccc(OC)c4)cc3C(=O)N2C)O1`, for which the call was inactive.

For `C/C=C/c1ccc2c(c1)O[C@H](CN(C)C(=O)NCCC)[C@H](C)CN([C@@H](C)CO)S2(=O)=O`, the molecule was called inactive.

Regarding `Cc1cc(C)nc(NS(=O)(=O)c2ccc(NC(=S)NC(=O)C3CCCC3)cc2)n1`, the outcome was inactive.

For `CCNC(=O)C[C@H]1CC[C@@H]2[C@@H](COc3ccc(NC(=O)Nc4cccc(Cl)c4)cc3C(=O)N2C)O1`, the result was inactive.

In the case of `C/C=C/c1ccc([C@H]2[C@@H](CNC(=O)c3ccncc3)N(C(=O)CC)[C@H]2CO)cc1`, the molecule was called inactive.

For `C/C=C/c1ccc([C@@H]2[C@@H](CO)N(C(C)=O)[C@H]2CN(C(=O)COC)C(C)C)cc1`, the result was inactive.

For `CC(=O)Nc1ccc2c(c1)C(=O)N(C)[C@H]1CC[C@@H](CC(=O)NCc3ccc4c(c3)OCO4)O[C@@H]1CO2`, the result was inactive.

With `CC#CCCCC(=O)Nc1ccccc1C(=O)O`, the result was inactive.

Take `CC(C)N(C[C@H]1[C@H](c2ccccc2)[C@@H](CO)N1S(C)(=O)=O)C(=O)CN(C)C`: the outcome was inactive.

For `COc1ccc(C#Cc2ccc3c(c2)O[C@H](CN(C)C(=O)CN2CCOCC2)[C@H](C)CN([C@@H](C)CO)S3(=O)=O)cc1`, the call was inactive.

Turning to `CCC(=O)N1[C@H](CN(C(C)C)S(C)(=O)=O)[C@@H](c2ccccc2)[C@@H]1CO`, the result was inactive.

On to `Cc1cccc(NC(=O)Nc2ccc3c(c2)C(=O)N(C)[C@@H]2CC[C@@H](CC(=O)NCc4ccccc4Cl)O[C@H]2CO3)c1`, for which the molecule was called inactive.

In the case of `OC(c1cc(C(F)(F)F)nc2c(Cl)cc(Cl)cc12)C1CCCCN1` (centres undefined), the call was inactive.

In the case of `CNC(=O)C[C@@H]1CC[C@@H]2[C@H](COc3ccc(NC(=O)c4cccc(OC)c4)cc3C(=O)N2C)O1`, the molecule was called inactive.

For `COc1ccc(S(=O)(=O)Nc2ccc3c(c2)CC(=O)N([C@@H](C)CO)C[C@@H](C)[C@H](CN(C)Cc2ccc(-c4ccccc4)cc2)O3)cc1`, the molecule was called inactive.

Regarding `CC(C)CC#Cc1ccc2c(c1)O[C@H](CN(C)C(=O)c1cnccn1)[C@H](C)CN([C@@H](C)CO)S2(=O)=O`, the molecule was called inactive.

As to `C[C@@H]1CN([C@H](C)CO)S(=O)(=O)c2ccc(C3=CCCC3)cc2O[C@@H]1CN(C)C(=O)c1ccc(F)cc1`, the molecule was classed as inactive.

Consider `CN1C(=O)c2cc(NC(=O)Cc3ccccc3)ccc2OC[C@H]2O[C@@H](CC(=O)NCc3ccc(Cl)cc3)CC[C@@H]21`, for which the outcome was inactive.

With `CNC(=O)C[C@H]1CC[C@@H]2[C@H](COc3ccc(NC(=O)Nc4ccccc4OC)cc3C(=O)N2C)O1`, the call was inactive.

Turning to `O=C(NC[C@@H]1N[C@@H](CO)[C@H]1c1ccccc1)C1CCC1`, the result was inactive.

Turning to `Cc1ccc(-c2nnn(CC(=O)N(CC(=O)NCC3CCCO3)c3ccccc3)n2)o1` (centres undefined), the outcome was inactive.

For the molecule `O=C(Cc1cccnc1)N1[C@@H](CO)[C@@H]2c3ccccc3NC[C@@H]21`, the molecule was classed as inactive.

With `CN1C(=O)c2cc(NC(=O)c3ccccc3F)ccc2OC[C@H]2O[C@H](CC(=O)NCc3ccc4c(c3)OCO4)CC[C@@H]21`, the outcome was inactive.

With `CCNC(=O)C[C@@H]1CC[C@H]2[C@@H](COc3ccc(NC(=O)Nc4ccc(F)cc4)cc3C(=O)N2C)O1`, the molecule was called inactive.

`CCN(C[C@H]1N[C@@H](CO)[C@@H]1c1ccc(C2=CCCC2)cc1)C(=O)c1ccncc1`: the result was inactive.

Regarding `CC(C)OCCCNC(=O)c1ccncc1`, the molecule was called inactive.

For the molecule `COc1ccc2[nH]c(C(=O)O)c(NS(=O)(=O)c3ccc(Cl)s3)c2c1`, the molecule was called inactive.

Consider `C/C=C/c1ccc2c(c1)O[C@H](CN(C)C(=O)c1cnccn1)[C@H](C)CN([C@H](C)CO)S2(=O)=O`, for which the outcome was inactive.

Regarding `CCCNC(=O)N1[C@H](CNC(=O)c2ccc(F)cc2)[C@H](c2ccccc2)[C@@H]1CO`, the result was inactive.

In the case of `CC(C)(C)c1ccc(S(=O)(=O)NCCc2ccncc2)cc1`, the call was inactive.

For the molecule `CCNC(=O)Nc1ccc2c(c1)C(=O)N(C)[C@H]1CC[C@H](CC(=O)Nc3cccc(F)c3)O[C@@H]1CO2`, the outcome was inactive.

`C/C=C/c1ccc([C@H]2[C@H](CO)N[C@H]2CN(C)S(=O)(=O)c2ccccc2)cc1`: the outcome was inactive.

With `CCCNC(=O)C[C@@H]1CC[C@@H]2[C@@H](COc3ccc(NS(=O)(=O)c4ccccc4C)cc3C(=O)N2C)O1`, the result was inactive.

For the origin of these results see PubChem BioAssay AID720697 (Broad Institute, 2013).
